# From PubChem BioAssay (NCI)
# Compounds without any hit were thinned out: in the full panel of roughly 83,000, 20% have a hit.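 Values shown are percent growth following 48 h exposure of cells in 96-well plates to a single concentration of compound; below 10 was considered active.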 Unmarked numbers belong to inactive results. Activity calls are given as the source filed them.
# System: HL-60(TB) leukemia
# Assay: NCI-60 one-dose screen, 48 h (100 = growth as untreated, 0 = no growth, -100 = all killed)
# Conditions: 10 µM unless noted
row,SMILES,growth
1,COc1cc(-c2cnc3nonc3n2)c(OC)c2c1OCO2,88.8%
2,COc1cc(-c2csc(NC(=O)Nc3cc(Cl)cc(Cl)c3)n2)cc(OC)c1OC,34.9%
3,CCCNc1nc(N(C)O)nc(N(C)O)n1,3.47% (active)
4,COc1ccc(NC(=O)/C=C/c2ccc(Cl)c(Cl)c2)cn1,61.5%
5,COc1ccc(COC(=O)CC(C)C)cc1,99.7%
6,CC(=O)Cc1ccccn1,85.4%
7,CCN(CC)c1ccc2cc(C(Nc3ccc(C)cc3)c3nnnn3C(C)(C)C)c(=O)oc2c1 (stereo unspecified),89%
8,CCCCN1CCN(c2ccc3nc(-c4ccc5nc(-c6ccc(C(F)(F)F)cc6)[nH]c5c4)[nH]c3c2)CC1,-58.7% (active)
9,COc1ccc(-c2n/c(=C\c3c(O)[nH]c4ccccc34)cc3c2=Nc2ccccc2-3)cc1,-19.1% (active)
10,CC1CCN(CCCCCOc2ccc3oc4ccccc4c(=O)c3c2)CC1,44.6%
11,COC(=O)C1CC(=O)N(C(=O)Nc2ccc(Cl)cc2Cl)C1 (stereo unspecified),97.8%
12,CCC(C)(c1ccc(O)c(C)c1)c1ccc(O)c(C)c1,128%
13,NC(=O)CCC(C(=O)O)N1C(=O)c2ccc(O)cc2C1=O (stereo unspecified),134%
14,CC(C)NS(=O)(=O)c1cccc(-c2ccc3c4c(n(CCCN(C)C)c(=O)c3c2)-c2ccccc2C4=O)c1,65.3%
15,CO[C@H]1C[C@@H]2CC[C@@H](C)[C@@](O)(O2)C(=O)C(=O)N2CCCC[C@H]2C(=O)O[C@H]([C@H](C)C[C@@H]2CC[C@@H](O)[C@H](OC)C2)CC(=O)[C@H](C)/C=C(\C)[C@@H](O)[C@@H](OC)C(=O)[C@H](C)C[C@H](C)\C=C/C=C/C=C/1C,16.5%
16,CCN1C(=O)N(CC)C2C1NN=c1s/c(=C3\C(=O)N(CCc4ccccc4)c4ccccc43)c(=O)n12 (stereo unspecified),-46.1% (active)
17,O=C1c2ccc3c4c(ccc(c24)C(=O)N1CCNCc1ccccc1)C(=O)N(CCNCc1ccccc1)C3=O,-34.6% (active)
18,Cc1c(C(=O)N[C@@H](Cc2ccccc2)C(=O)C(=O)NCc2ccc(F)cc2)[nH]c2ccccc2c1=O,96.8%
19,CCC(C)[C@@H]1NC(=O)[C@@H]2CCCN2C(=O)[C@H](Cc2ccccc2)NC(=O)[C@@H]2CCCN2C(=O)[C@H](Cc2ccccc2)NC(=O)[C@@H]2CCCN2C(=O)[C@H](Cc2ccccc2)NC1=O (stereo partly specified),95.6%
20,CCCCOC(=O)c1ccc(NC(=O)C(C)N2CCOCC2)cc1 (stereo unspecified),82%
21,CCOC(=O)c1cc(C(=O)c2cc(OC)cc(OC)c2)n2ncc3ccccc3c12,-8.3% (active)
22,O=C1Nc2ccc(Cl)cc2/C1=C\c1c(-c2ccc(F)cc2)nc2ccccn12,-37.7% (active)
23,COc1ccc(C(=O)CCC(=O)O)cc1,98.6%
24,O=C1NC(Cc2c[nH]c3ccccc23)C(=O)N1Cc1ccc(Cl)cc1 (stereo unspecified),74%
25,CCOP(=O)(CCN1CCN(CCCCCOc2cc3c(cc2OC)C(=O)N2CCC[C@H]2C=N3)CC1)OCC,10.9%
26,O=C(Nc1ccccc1CNc1nc(Nc2ccc(OCCN3CCCC3)cc2)ncc1Cl)NC1CCCCC1,99.9%
